# Laboratory results as given in PubChem BioAssay (NCI).
# The panel holds about 83,000 compounds, 20% with a hit somewhere; the sample as a whole holds those more often.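 How to read the values: 0–100, growth inhibition (40 = 60% inhibited); 0, no net growth; -100 to 0, cell death (-40 = 40% of starting cells died; -100 = all dead).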 Calls of active or inactive are those of the source. The calls were made as follows: active = growth percent below 10; inactive = the rest.
# Tested on: BT-549 breast
# Experiment: NCI-60 one-dose screen, 48 h (100 = growth as untreated, 0 = no growth, -100 = all killed)
# Conditions: 10 µM unless noted
row,SMILES,growth
1,C[C@]12CC[C@@H]3c4ccc(Oc5nc(N6CC6)nc(N6CC6)n5)cc4CC[C@H]3[C@@H]1CCC2=O,53.9% (inactive)
2,O=C(Nc1ccncc1F)c1cn(CC2CC2)c2ccccc12,94.4% (inactive)
3,CC1=C(CNO)C2=C(C)C3(CC3)[C@@](C)(O)C(=O)C2=C1,-13% (active)
4,Nc1nnnc2nc[nH]c12,43.8% (inactive)
5,CC(=O)Nc1nc2c(s1)CC[C@@]1(C)C2=CC[C@H]2[C@@H]3CC[C@H](O)[C@@]3(C)CC[C@@H]21,42.6% (inactive)
6,CC[CH2][Sn]([Cl])([Cl])[CH2]CC,60.7% (inactive)
7,O=C([O][Hg][c]1ccccc1)c1ccccc1,-92.7% (active)
8,C[S+]1C=Cc2ccccc2C1c1ccc(Cl)cc1 (stereo not given),85.6% (inactive)
9,CC(C)CCC(=O)O[C@H]1CC[C@H]2[C@@H]3CCC4=CC(=O)CC[C@]4(C)[C@H]3CC[C@]12C,104% (inactive)
10,NC(=Nc1ccccc1)N[N+](=O)[O-],88.5% (inactive)
11,O=C(CC1(O)C(=O)N(Cc2ccccc2)c2ccc(Cl)cc21)c1ccc(C(=O)NCC2CCC3(CC2)OOC2(CCCCC2)OO3)cc1 (stereo not given),11.8% (inactive)
12,Fc1ccc(N2COOC3(OOC2)C2CC4CC(C2)CC3C4)cc1,95.4% (inactive)
13,COc1ccc([As]=[As]c2ccc(OC)c(NCS(=O)(=O)O)c2)cc1NCS(=O)(=O)O (stereo not given),-12.1% (active)
14,CC1=C(O)[C@@](C)(CCCCC[C@H](C)CCCCc2ccc(O)cc2)OOC1=O,97.4% (inactive)
15,Cc1cc(N(CCCl)CCCl)ccc1C=Nc1ccc(-c2csc(Cc3ccccc3)n2)cc1,69% (inactive)
